Data on 36 compounds can be found in PubChem BioAssay.
Further: test concentration not given here.

A short description of the first experiment: adipocyte viability effects, profiling panel, cell-based, 3T3-L1 adipocytes, calcein-AM fluorescence, 48 h, basal (AID 1163). The following applies: 3T3-L1 adipocytes viability, higher = more signal.
Consider `COCCOC(=O)N1C(=O)[C@@]2(c3cc(C#Cc4ccc(OC)cc4)ccc31)[C@H](c1ccc(OCCO)cc1)N1[C@H](c3ccccc3)[C@H](c3ccccc3)OC(=O)[C@H]1[C@@H]2C(=O)N1CCN(c2ncccn2)CC1`, for which the z-score is 0.901.

Turning to `CCC[C@@H]1C[C@@]1(CCC)[C@@H](NC(=O)c1ccccc1)c1cccc(Cl)c1`, the z-score is -0.546.

As to `[N-]=[N+]=Nc1ccccc1[C@H]1OC(c2ccc(OCCCO)cc2)=N[C@@]1(CCS(=O)(=O)c1ccccc1)C(=O)NCC(O)CO` (stereo partly specified), the z-score is 0.638.

On to `O=C1N[C@@H](Cc2ccccc2)C(=O)N2[C@@H]1C[C@@H](C(=O)O)[C@H]2c1cccc(OCCO)c1`, for which the z-score was -0.732.

Turning to `COc1ccc([Si](C)(C)[C@@H]2[C@@H](CC(=O)N3CCC[C@H]3CO)O[C@]3(C(=O)N(c4ccccc4)c4ccccc43)[C@H]2C)cc1`, the z-score was 0.93.

In the case of `CC(C)N1C(=O)C[C@@](C(=O)NCC(F)(F)F)(c2ccc([N+](=O)[O-])cc2)[C@H]1c1ccc(CO)cc1`, the z-score was 1.13.

Take `CN1C(=O)C2C=CC(C(O)C#Cc3ccccc3)N(N3CCCCC3)C2C1=O` (stereo unspecified): the z-score is -0.382.

For the compound `C=C(C)[C@@H]1CC=C(C(O)C2C=CC3C(=O)N(C)C(=O)C3N2Nc2ccccc2)CC1` (stereo partly specified), the z-score is -1.16.

For `C=CCOC(=O)[C@@H]1[C@H]2C(=O)O[C@H](c3ccccc3)[C@H](c3ccccc3)N2[C@H](c2ccc(OCCOC(=O)[C@@H]3C[C@@H]4C(=O)NCC(=O)N4[C@@H]3c3ccc(O)cc3)cc2)[C@@]12C(=O)Nc1ccc(I)cc12`, the z-score is 0.198.

Take `COC(=O)[C@@]1(Cc2ccc(OC)cc2)[C@H]2c3cc(C(=O)N(C)C)n(CCc4ccccn4)c3C[C@H]2CN1C(=O)c1ccccc1`: the z-score is -0.812.

A further experiment can be described thus: HepG2 cell viability effects, profiling panel, calcein-AM fluorescence, 48 h, basal (AID 1164). The settings on record: higher = more signal.
For `O=C1C2C=CC(C(O)Cc3ccccc3)N(n3cnnc3)C2C(=O)N1Cc1ccccc1` (stereo unspecified), the z-score is -0.065.

With `Cc1ccc(S[C@]2(C(=O)NCCCN(C)C)CC(=O)N(Cc3ccccc3C(F)(F)F)[C@@H]2c2ccc(CO)cc2)cc1`, the z-score is 0.41.

For the compound `COc1cc(C(O)C2C=CC3C(=O)NC(=O)C3N2Nc2ccccn2)cc(OC)c1OC` (stereo unspecified), the z-score is -1.31.

Turning to `C=CCNC(=O)[C@H]1[C@@H]2C(=O)O[C@@H](c3ccccc3)[C@@H](c3ccccc3)N2[C@@H](c2ccccc2OCCO)[C@]12C(=O)Nc1ccc(C#CCC(C(=O)OC)C(=O)OC)cc12`, the z-score is -0.845.

As to `COCCOC(=O)N1C(=O)[C@@]2(c3cc(C#CCNC(N)=O)ccc31)[C@H](C(=O)N1CCN(c3ncccn3)CC1)[C@H]1C(=O)O[C@H](c3ccccc3)[C@H](c3ccccc3)N1[C@@H]2c1ccc(OCCO)cc1`, the z-score was 0.548.

On to `CCOC(=O)C[C@H]1[C@H](OC(=O)c2ccc(C(=O)c3ccccc3)cc2)[C@@H](NC(=O)c2ccc3ccccc3c2)c2cc(OCCCO)ccc2N1C(=O)Cc1ccc(OC)cc1`, for which the z-score is 0.294.

For the compound `C[C@H]1NC(=O)[C@@]23C(=O)N[C@@H](Cc4ccccc4)C2[C@H](C)[C@@]2(C)O[C@H]2C3/C=C/C/C=C\CNC(=O)[C@@H]2CCCN2C1=O` (stereo partly specified), the z-score is -0.0389.

For `C=C(CCCC)/C(=C/C[C@@H](OC(=O)c1ccncc1)c1ccc(OCCO)cc1)c1cc(C(=O)OC)ccc1OC`, the z-score was 1.86.

As for `CN1C(=O)C2C=CC(C(O)c3ccc([N+](=O)[O-])cc3)N(N3CCCCC3)C2C1=O` (stereo unspecified), the z-score was -0.384.

`CC(C)C(=C=CC[C@H](O)c1ccc(OCCO)cc1)CCO`: the z-score is 0.101.

As to `C[C@H]1C2[C@H](Cc3ccccc3)NC(=O)[C@]23C(=O)N[C@H](Cc2ccccc2)C(=O)N2CCC[C@H]2C(=O)NC/C=C\C/C=C/C3[C@@H]2O[C@]12C` (stereo partly specified), the z-score was 0.445.

As to `CN(C)CCCCCCNC(=O)[C@H]1C[C@H]2C(=O)N[C@@H](CCCCN)C(=O)N2[C@H]1c1cccc(OCCO)c1`, the z-score was -0.458.

Consider `C=CCC(OC(C)=O)[C@@H]1[C@@H](N(Cc2cc3ccccc3o2)C(=O)c2cccc3ccccc23)c2cc(OCCCO)ccc2N1C(=O)c1ccc(-c2ccccc2)cc1` (stereo partly specified), for which the z-score is 0.168.

`COC(=O)[C@@]1(Cc2ccc(OC)cc2)[C@H]2c3cc(C(=O)N4CCCC4)n(Cc4ccc(O)c(OC)c4)c3C[C@H]2CN1C(=O)c1ccccc1`: the z-score was 0.321.

Turning to `COC(=O)[C@@]1(Cc2ccc(OC)cc2)[C@H]2c3cc(C(=O)N4CCCC4)n(Cc4ccc(C)c(F)c4F)c3C[C@H]2CN1C(=O)c1ccccc1`, the z-score is 0.682.

On to `C=CCOC(=O)[C@H]1[C@@H]2C(=O)O[C@@H](c3ccccc3)[C@@H](c3ccccc3)N2[C@@H](c2ccc(OCCOC(=O)[C@@H]3C[C@@H]4C(=O)N[C@@H](CCCCNC(C)=O)C(=O)N4[C@@H]3c3ccc(O)cc3)cc2)[C@]12C(=O)Nc1ccccc12`, for which the z-score was -0.578.

Regarding `COC(=O)[C@@]1(Cc2ccc(OC)cc2)[C@H]2c3cc(C(=O)N(C)C)n(Cc4ccc(S(C)(=O)=O)cc4)c3C[C@H]2CN1C(=O)c1ccccc1`, the z-score was 1.13.

As for `CC(C)=CCN[C@H](CO)c1ccccc1`, the z-score was -0.0885.

`COC(=O)[C@@]1(Cc2ccc(F)cc2)[C@H]2c3cc(C(=O)N4CCCC4)n(Cc4ccc(S(C)(=O)=O)cc4)c3C[C@H]2CN1C(=O)c1ccccc1`: the z-score was -0.035.

Regarding `COc1ccc(C#Cc2ccc3c(c2)[C@]2(C(=O)N3)[C@H](C(=O)Nc3nc4ccccc4s3)[C@H]3C(=O)O[C@H](c4ccccc4)[C@H](c4ccccc4)N3[C@@H]2c2ccc(O)cc2)cc1`, the z-score is 0.949.

Take `[N-]=[N+]=Nc1ccccc1[C@H]1OC(c2ccc(OCCCO)cc2)=N[C@@]1(CCS(=O)(=O)c1ccccc1)C(N)=O`: the z-score was 0.0844.

With `CC(C)c1ccc(NN2C(C(O)c3ccc(B(O)O)cc3)C=CC3C(=O)N(c4ccccc4)C(=O)C32)cc1` (stereo unspecified), the z-score was -1.28.

`COC(=O)[C@@]1(Cc2ccc(F)cc2)[C@H]2c3cc(C(=O)N(C)C)n(Cc4ccccc4)c3C[C@H]2CN1C(=O)c1ccccc1`: the z-score is -0.344.

With `[N-]=[N+]=Nc1ccccc1[C@@H]1OC(c2ccc(OCCCO)cc2)=N[C@]1(Cc1ccccc1)C(=O)N1CCOCC1`, the z-score is -0.404.

Consider `CN(C)C(=O)[C@]1(Cc2ccccc2N=[N+]=[N-])N=C(c2ccc(OCCCO)cc2)O[C@@H]1c1ccccc1N=[N+]=[N-]`, for which the z-score is -0.468.

Regarding `CC(C)NC(=O)[C@@]1(c2ccc([N+](=O)[O-])cc2)CC(=O)N(C2CCCCC2)[C@@H]1c1ccc(CO)cc1I`, the z-score is 0.243.

On to `COCCOC(=O)N1C(=O)[C@@]2(c3cc(C#Cc4ccc(OC)cc4)ccc31)[C@H](c1ccc(OCCO)cc1)N1[C@H](c3ccccc3)[C@H](c3ccccc3)OC(=O)[C@H]1[C@@H]2C(=O)N1CCN(c2ncccn2)CC1`, for which the z-score was -0.169.

Regarding `CCC[C@@H]1C[C@@]1(CCC)[C@@H](NC(=O)c1ccccc1)c1cccc(Cl)c1`, the z-score is -0.0147.

As for `[N-]=[N+]=Nc1ccccc1[C@H]1OC(c2ccc(OCCCO)cc2)=N[C@@]1(CCS(=O)(=O)c1ccccc1)C(=O)NCC(O)CO` (stereo partly specified), the z-score is 0.0911.

For the compound `O=C1N[C@@H](Cc2ccccc2)C(=O)N2[C@@H]1C[C@@H](C(=O)O)[C@H]2c1cccc(OCCO)c1`, the z-score was -0.0202.

Consider `COc1ccc([Si](C)(C)[C@@H]2[C@@H](CC(=O)N3CCC[C@H]3CO)O[C@]3(C(=O)N(c4ccccc4)c4ccccc43)[C@H]2C)cc1`, for which the z-score was -0.259.

As to `CC(C)N1C(=O)C[C@@](C(=O)NCC(F)(F)F)(c2ccc([N+](=O)[O-])cc2)[C@H]1c1ccc(CO)cc1`, the z-score was -0.0704.

For the compound `CN1C(=O)C2C=CC(C(O)C#Cc3ccccc3)N(N3CCCCC3)C2C1=O` (stereo unspecified), the z-score was -0.149.

Consider `C=C(C)[C@@H]1CC=C(C(O)C2C=CC3C(=O)N(C)C(=O)C3N2Nc2ccccc2)CC1` (stereo partly specified), for which the z-score is -0.651.

Consider `C=CCOC(=O)[C@@H]1[C@H]2C(=O)O[C@H](c3ccccc3)[C@H](c3ccccc3)N2[C@H](c2ccc(OCCOC(=O)[C@@H]3C[C@@H]4C(=O)NCC(=O)N4[C@@H]3c3ccc(O)cc3)cc2)[C@@]12C(=O)Nc1ccc(I)cc12`, for which the z-score was -0.207.

As to `COC(=O)[C@@]1(Cc2ccc(OC)cc2)[C@H]2c3cc(C(=O)N(C)C)n(CCc4ccccn4)c3C[C@H]2CN1C(=O)c1ccccc1`, the z-score was -0.173.
